Assay results reported in PubChem BioAssay (NCATS).
Inconclusive results are not listed. Entries that show only a call come without a potency. Calls of active or inactive are those of the source. Calls come from the whole dose curve; as a rule, active = well fitted cell-killing curve with a large enough effect; inconclusive = small, poorly fitted or top-dose-only effect, or effect the other way; inactive = no such curve, though single readings can be large or run the other way.

experiment: Quantitative highthroughput screen to assess conditional lethalithy of SEM cells grown in RPMI1640 with dialyzed fetal bovine serum (RPMI+ds) (AID 1963884); details: SEM B-ALL cells, RPMI+dialyzed FBS, CellTiter-Glo viability, 48 h; series mostly up to 45.8 µM; note: nearly all actives have a fitted effect of over 35% in size
Source text: Assay Provider: Jason Cantor Ph.D.
Department of Biochemistry
University of Wisconsin-Madison, Madison, WI, USA
Chemical screening studies have identified drug sensitivities across hundreds of cancer cell lines but most putative therapeutics fail to translate. Discovery and development of drug candidates in models that more accurately reflect nutrient levels in human blood is a major challenge. Here we performed high-throughput screens in conventional versus Human Plasma-Like Medium (HPLM) to identify compounds that were "missed" when screening using the artificial culture condition. Sets of conditional anticancer compounds spanned phases of clinical development and included non-oncology drugs were assessed. […] We also traced conditional phenotypes for several chemotherapeutics to availability of HPLM-specific metabolites and confirmed others for compounds whose reported targets are encoded by nonessential genes. Our findings establish generalizable strategies for exploiting conditional lethality in HPLM to reveal therapeutic candidates and mechanisms of action in cancer cells.
Described herein are the results of each viability screens against three cell lines: NOMO1 (an acute myeloid leukemia cell line); P12-Ichikawa (a T-cell acute lymphoblastic leukemia); and SEM (a B-cell ALL). Each assay was screened using 3 different cell culture media: homemade human plasma-Like medium with 10% dialyzed fetal bovine serum (HPLM+ds); RPMI1640 with 10% untreated FBS and 5mM glucose (RPMI+s); and RPMI1640 with 10% dialyzed fetal bovine serum and 5 mM glucose (RPMI+ds).
PROTOCOL TABLE (as described by Inglese J, Shamu CE and Guy RK. 2007)
SEQUENCE No. (e.g., 1, 2, 3, etc.); […] (e.g., Cells, Incubation, Reagent, etc.); VALUE and DESCRIPTION.
1; Cells; 5 uL; white, solid bottom 1536-well Greiner assay plate.
2; Compounds; 23 nL; Kalypsis pin tool (Wako USA) equipped with a 1536-well pin head to transfer to the assay plates.
3; Incubation; 48 hours; 37C incubation.
4; Reagent; 3 uL; CellTiter Glo (Promega).
5; Incubation; 5 min, room temperature
6; Detection; Luminescence, Viewlux PerkinElmer.
NOTES (numbers refer to Sequence numbers above)
1. Briefly, 5 ul of cell reagent was dispensed using a Multidrop Combi Dispenser. The NOMO1 and SEM cells were plated at 500 cells/well and the P12-Ichikawa line at 1000 cells/well.
2. After seeding the cells, 23 nL of MIPE 4.1 library compounds (in DMSO) were added to each plate using a Kalypsys 1536 Pintool dispenser. Bortezomib at final concentration of […] and DMSO were added to each plate as positive and negative controls respectively. For each screen, MIPE 4.1 compounds were added over an eleven-point concentration range […] in 3-fold dilutions.
3. Each plate was covered with a stainless steel gasketed lid to prevent evaporation and incubated for 48 hour at 37C, 95% relative humidity, and 5% CO2.
4-5. Three microliter CellTilter-GloTM luminescent substrate mix (Promega) reagent was added to the assay plate and incubated at room temperature for 5 min.
6. The luminescence signal was measured using a ViewLux (PerkinElmer) multiplate reader with a 2 second exposure time per plate. Data for each compound were normalized as percent viability such that measurements for DMSO and the empty well controls in each plate were defined as 100% and 0%, respectively.
Potency is the fitted concentration of half-maximal effect.

SMILES | Potency
C[C@@H]1[C@H](O)[C@@H](C)C=CC=CC=CC=CC=CC=CC=C[C@H](O[C@@H]2O[C@H](C)[C@H](O)[C@H](N)[C@@H]2O)C[C@@H]2O[C@](O)(C[C@@H](O)C[C@@H](O)[C@H](O)CC[C@@H](O)C[C@@H](O)CC(=O)O[C@H]1C)C[C@H](O)[C@@H]2C(=O)O | inactive
COc1ccc(-n2nc(C(N)=O)c3c2C(=O)N(c2ccc(N4CCCCC4=O)cc2)CC3)cc1 | inactive
COc1ccc(-c2coc3cc(O)ccc3c2=O)cc1 | inactive
O=C(Nc1ccc(OC(F)(F)F)cc1)c1sccc1NCc1ccnc2ccccc12 | 7.43 µM (active)
O=C(C=CC#Cc1cccc(NS(=O)(=O)c2ccccc2)c1)NO | 2.35 µM (active)
C[C@@H]1CN(CC(=O)N2CC(C)(C)c3ncc(Cc4ccc(F)cc4)cc32)[C@@H](CN2CCOC[C@H]2C)CN1 | inactive
COc1cc(OC)c(NC(=O)Nc2cc(C)on2)cc1Cl | inactive
COc1cccc2c(NCc3ccccc3)nc(-n3c(N)nc4ccccc43)nc12 | 14.8 µM (active)
CNS(=O)(=O)CCc1ccc2[nH]cc(C3CCN(C)CC3)c2c1 | inactive
Cc1nc2cnc3ccc(C#Cc4cccnc4)cc3c2n1-c1ccc(C(C)(C)C#N)cc1 | 0.209 µM (active)
CCNC(=O)[C@H]1O[C@@H](n2cnc3c(N)nc(NCCc4ccc(CCC(=O)O)cc4)nc32)[C@H](O)[C@H]1O | inactive
CS(=O)(=O)N(Cc1ccco1)CC(O)Cn1c2ccccc2c2ccccc21 (stereo not given) | 5.9 µM (active)
O=C(OCC#CCSc1nnc(-c2cccc3ccccc23)o1)c1cc2ccccc2s1 | inactive
O=C1C[C@@H](c2ccc(O)cc2)Oc2cc(O)cc(O)c21 | inactive
Cc1cc(Nc2cc(CN3CCOCC3)c3nc(C)c(Cc4ccc(Cl)cc4F)n3n2)n[nH]1 | 1.48 µM (active)
O=C(O)C(=O)Nc1cccc(C2=NN=N[N]2)c1 | inactive
CS(=O)(=O)Oc1ccc2c(NC(N)=O)c(C(=O)c3ccc(Cl)cc3Cl)oc2c1 | inactive
CC1(C)NC(=O)N(c2ccc([N+](=O)[O-])c(C(F)(F)F)c2)C1=O | inactive
CCCS(=O)c1ccc2nc(NC(=O)OC)[nH]c2c1 (stereo not given) | 9.35 µM (active)
Cc1ccc(CN2CCNCC2)cc1NC(=O)CNc1ccc(F)c(F)c1 | inactive

SMILES | Potency
COc1cc(N2CCC(N(C)C)CC2)ccc1Nc1ncc(Cl)c(Nc2ccccc2P(C)(C)=O)n1 | 0.524 µM (active)
Cc1c(C(=O)NN2CCCCC2)nn(-c2ccc(Cl)cc2Cl)c1-c1ccc(Cl)cc1 | inactive
CNC(=O)c1ccc(N2C(=S)N(c3ccc(C#N)c(C(F)(F)F)c3)C(=O)C2(C)C)cc1F | inactive
COc1ccc(CCC(=O)Nc2nc3ccc(Cl)cc3s2)cc1OC | inactive
CC(C)N1[N]C(=C2C=c3cc(O)ccc3=N2)c2c(N)ncnc21 | 2.64 µM (active)
Oc1cccc(-c2nc(N3CCOCC3)c3oc4ncccc4c3n2)c1 | 7.62 µM (active)
Cc1cccc(C=NNc2cc(N3CCOCC3)nc(OCCc3ccccn3)n2)c1 | 14.8 µM (active)
CC(C)(C)c1nc(-c2cccc(NS(=O)(=O)c3c(F)cccc3F)c2F)c(-c2ccnc(N)n2)s1 | inactive
C[C@@H]1CC=CC=CC=CC=C[C@@H](O[C@@H]2O[C@H](C)[C@@H](O)[C@H](N)[C@H]2O)C[C@@H]2O[C@](O)(C[C@@H](O)C[C@@H]3O[C@@H]3C=CC(=O)O1)C[C@H](O)[C@@H]2C(=O)O | inactive
CCOc1cc(N2CCC(O)CC2)ccc1Nc1ncc2c(n1)N(C)c1ccccc1C(=O)N2C | 16.6 µM (active)
O=C1NC(=O)C(c2cnc3ccccn23)=C1c1cn2c3c(cccc13)CN(C(=O)N1CCOCC1)CC2 | 0.0074 µM (active)
C[C@@H]1CCN(C(=O)CC#N)C[C@H]1N(C)c1ncnc2[nH]ccc12 | inactive
Cc1cncc2cccc(S(=O)(=O)N3CCCN(C(=O)CN)C[C@@H]3C)c12 | 4.18 µM (active)
CC(=O)N[C@@H]1[C@H](O[C@@H]2c3ccc(c(Cl)c3)Oc3cc4cc(c3O[C@H]3O[C@H](CO)[C@@H](O)[C@H](O)[C@H]3NC(=O)CCCCCCCC(C)C)Oc3ccc(cc3Cl)C[C@H]3NC(=O)[C@H](N)c5ccc(O)c(c5)Oc5cc(O)cc(c5)[C@H](NC3=O)C(=O)N[C@H]4C(=O)N[C@H]3C(=O)N[C@@H]2C(=O)N[C@@H](C(=O)O)c2cc(O)cc(O[C@H]4O[C@H](CO)[C@@H](O)[C@H](O)[C@H]4O)c2-c2cc3ccc2O)O[C@H](CO)[C@@H](O)[C@@H]1O | inactive
CCOC(=O)[C@H](CCc1ccccc1)N[C@@H](C)C(=O)N1CCCC1C(=O)O (stereo not given in full) | inactive
O=C1CCC(N2C(=O)c3ccccc3C2=O)C(=O)N1 (stereo not given) | inactive
CCOC(=O)C1=C[C@@H](OC(CC)CC)[C@H](NC(C)=O)[C@@H](N)C1 | inactive
CC(=O)SCC(Cc1ccccc1)C(=O)NCC(=O)OCc1ccccc1 (stereo not given) | inactive
CCOCC(O)COc1ccc(NC(=O)CC[S+](C)C)cc1 (stereo not given) | inactive
CCN[C@H]1C[C@H](C)S(=O)(=O)c2sc(S(N)(=O)=O)cc21 | inactive
